Measured values published in PubChem BioAssay.
Active and inactive are the calls of the source.

Assays:
Albumin (Bos taurus) = Albumin (Bos taurus) (UniProt P02769); test: compounds binding labelled BSA control protein – biochemical, small-molecule microarray, Alexa647 label, 635/667 nm fluorescence, artefact control for SMM control protein annotation, profiling panel (AID 1118); details: BSA-A647 binding, fluorescence 635 nm, higher = more signal;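 further: score merges 667 nm emission intensity and signal-to-noise per printed compound spot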
Albumin (Bos taurus), sequence (P02769 whole entry, looked up): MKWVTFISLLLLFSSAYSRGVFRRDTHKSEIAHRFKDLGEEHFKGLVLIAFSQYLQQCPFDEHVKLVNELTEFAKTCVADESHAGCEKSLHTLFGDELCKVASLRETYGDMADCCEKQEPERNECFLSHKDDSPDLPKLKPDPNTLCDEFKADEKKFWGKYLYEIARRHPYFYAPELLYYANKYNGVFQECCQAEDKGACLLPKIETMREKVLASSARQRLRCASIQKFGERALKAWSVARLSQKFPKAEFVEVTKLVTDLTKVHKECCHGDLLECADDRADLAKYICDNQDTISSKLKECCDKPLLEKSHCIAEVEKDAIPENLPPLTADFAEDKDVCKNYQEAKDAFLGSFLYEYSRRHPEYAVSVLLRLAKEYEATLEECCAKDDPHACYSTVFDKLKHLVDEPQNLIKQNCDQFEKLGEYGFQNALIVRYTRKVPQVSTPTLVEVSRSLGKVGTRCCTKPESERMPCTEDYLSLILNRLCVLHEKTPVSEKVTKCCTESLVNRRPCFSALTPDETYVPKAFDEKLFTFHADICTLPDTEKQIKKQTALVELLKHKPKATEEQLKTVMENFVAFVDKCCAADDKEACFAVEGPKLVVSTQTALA

[1] = probe aXIP binding to arrayed compounds – biochemical, NeuroSMM set, 635/667 nm fluorescence, primary screen (AID 1119); details: small-molecule microarray, higher = more signal, called active from +8 up or from −8 down;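 further: probe is the protein aXip251-270 applied at 1 µg/mL to compound-printed slides; binding of probe to printed compounds measured as 667 nm fluorescence plus signal to noise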
[2] = probe aNOTCH3 binding on compound microarray – biochemical, small-molecule microarray, 635/667 nm fluorescence, primary screen (AID 1120); details: higher = more signal;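 further: probe is a biotin-tagged antibody raised against NOTCH3 rather than NOTCH3 protein; score merges spot fluorescence near 667 nm with spot signal to noise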
[3] = probe aNOTCH2 binding on compound microarray – biochemical, small-molecule microarray, 635/667 nm fluorescence, primary screen (AID 1121); details: higher = more signal;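 further: score merges feature fluorescence read at 667 nm with its signal to noise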
[4] = molecular target: Carbonic anhydrase 2 (Homo sapiens) (UniProt P00918); test: compounds binding carbonic anhydrase 2 – biochemical, small-molecule microarray, Alexa647-labelled CAII, profiling panel (AID 1122); details: CAII-A647 binding fluorescence, higher = more signal
[5] = COS7 lysate on small-molecule microarray, probe aHis, 635 nm (AID 1123); details: COS7 cell lysate, fluorescence, higher = more signal;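 further: z-score combines 667nm fluorescence intensity with signal-to-noise per printed compound spot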
[6] = probe aLAP1 signal on lysate-treated microarray – cell lysate, small-molecule microarray, COS7 lysate, primary screen (AID 1124); details: probe aLAP1, fluorescence, higher = more signal;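 further: lysate comes from COS7 cells expressing LAP1 and is applied at 0.3 µg/mL; score merges spot fluorescence near 667 nm with signal-to-noise over triplicate slides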
Sam68 (KHDRBS1) = test: compounds binding KHDRBS1 protein – biochemical, small-molecule microarray, 635 nm fluorescence, primary screen (AID 1125); details: higher = more signal;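 further: score merges 667 nm channel intensity with signal to noise over triplicate slides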
[7] = test system: Chordin-like protein 2 (CHRDL2); test: compounds binding chordin-like 2 – biochemical, small-molecule microarray, 635 nm fluorescence, primary screen (AID 1126); details: fluorescence 635 nm, higher = more signal;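 further: printed compound slides probed with Chrdl2 protein at 4 µg/mL for 1 h at 4 C; score merges 667 nm emission intensity with signal to noise over three replicate slides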
[8] = molecular target: Concanavalin-A (Canavalia ensiformis) (UniProt P02866); test: compounds binding concanavalin A lectin – biochemical, small-molecule microarray, Alexa647 label, 635 nm, artefact control for SMM control protein annotation, primary screen (AID 1127); details: ConA-A647 binding fluorescence, higher = more signal;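 further: z combines 667 nm emission intensity with signal-to-noise across three replicate slides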
Concanavalin-A (Canavalia ensiformis), sequence (P02866 whole entry, looked up): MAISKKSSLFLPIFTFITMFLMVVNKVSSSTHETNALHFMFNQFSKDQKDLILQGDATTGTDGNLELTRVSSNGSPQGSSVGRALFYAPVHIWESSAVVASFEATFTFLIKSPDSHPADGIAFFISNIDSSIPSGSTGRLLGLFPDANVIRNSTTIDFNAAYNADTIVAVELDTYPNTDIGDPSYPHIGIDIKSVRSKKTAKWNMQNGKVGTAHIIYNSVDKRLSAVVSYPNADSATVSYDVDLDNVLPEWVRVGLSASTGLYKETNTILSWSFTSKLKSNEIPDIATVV

[9] = compounds binding Alexa647 anti-His antibody – biochemical, small-molecule microarray, 635 nm fluorescence, artefact control for SMM control protein annotation, primary screen (AID 1128); details: higher = more signal;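 further: score merges feature fluorescence with signal-to-noise for each printed compound spot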
[10] = test system: Human papillomavirus type 1a E7 protein (residues 1-88); test: HPV1a E7 small-molecule binders, primary screen, biochemical, small-molecule microarray, residues 1-88, 635 nm (AID 1129); details: small-molecule microarray binding, fluorescence 635 nm; higher = more signal
[11] = molecular target: Focal adhesion kinase 1 (Homo sapiens) (UniProt Q05397); test: PTK2 protein binding on printed compound slides – biochemical, small-molecule microarray, 635/667 nm fluorescence, BSA, DTT, primary screen (AID 1130); details: 635 nm fluorescence, higher = more signal;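 further: composite of spot emission at 667 nm and signal to noise over triplicate slides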
Focal adhesion kinase 1 (Homo sapiens), sequence (Q05397 whole entry, looked up): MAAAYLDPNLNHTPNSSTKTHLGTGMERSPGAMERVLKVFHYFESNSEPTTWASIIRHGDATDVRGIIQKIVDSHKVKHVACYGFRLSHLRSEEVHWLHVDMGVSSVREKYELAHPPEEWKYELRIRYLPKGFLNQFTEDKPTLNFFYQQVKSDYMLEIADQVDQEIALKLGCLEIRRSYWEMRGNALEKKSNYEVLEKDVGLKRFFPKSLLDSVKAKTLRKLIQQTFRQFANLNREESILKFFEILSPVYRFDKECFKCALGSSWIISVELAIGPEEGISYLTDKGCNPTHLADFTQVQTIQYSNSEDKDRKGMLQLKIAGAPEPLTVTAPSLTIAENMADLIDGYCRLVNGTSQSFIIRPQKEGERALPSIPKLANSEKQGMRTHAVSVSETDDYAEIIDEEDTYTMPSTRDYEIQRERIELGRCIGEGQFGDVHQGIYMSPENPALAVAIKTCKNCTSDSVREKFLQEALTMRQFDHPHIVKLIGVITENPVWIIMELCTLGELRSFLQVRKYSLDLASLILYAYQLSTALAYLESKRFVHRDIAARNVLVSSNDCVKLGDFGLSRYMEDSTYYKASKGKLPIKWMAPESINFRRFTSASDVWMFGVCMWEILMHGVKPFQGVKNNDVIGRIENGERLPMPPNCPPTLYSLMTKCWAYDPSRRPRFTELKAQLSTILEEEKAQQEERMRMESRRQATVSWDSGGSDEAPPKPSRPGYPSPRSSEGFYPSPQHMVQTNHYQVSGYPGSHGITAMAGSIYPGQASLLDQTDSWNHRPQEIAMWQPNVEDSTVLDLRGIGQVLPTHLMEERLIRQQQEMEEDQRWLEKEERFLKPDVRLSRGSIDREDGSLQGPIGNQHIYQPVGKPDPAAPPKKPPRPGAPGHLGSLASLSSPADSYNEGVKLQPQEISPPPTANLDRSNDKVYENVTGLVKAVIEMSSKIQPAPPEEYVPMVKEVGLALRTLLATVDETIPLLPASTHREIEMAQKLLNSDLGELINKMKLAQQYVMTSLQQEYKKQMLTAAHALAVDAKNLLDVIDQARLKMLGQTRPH

[12] = test system: Fibrinogen (Alexa647-labelled); test: Alexa647-fibrinogen binding to printed small molecules – biochemical, small-molecule microarray, 635/667 nm fluorescence, artefact control for SMM control-protein annotation, profiling panel (AID 1131); details: fibrinogen-A647 binding fluorescence, higher = more signal;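 further: z-score merges 667 nm fluorescence with per-spot signal-to-noise over triplicate slides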
[13] = molecular target: Follistatin (Homo sapiens) (UniProt P19883); test: FST protein binding to printed compounds – biochemical, small-molecule microarray, 635/667 nm fluorescence, primary screen (AID 1132); details: 635 nm fluorescence, higher = more signal
Follistatin (Homo sapiens), sequence (P19883 whole entry, looked up): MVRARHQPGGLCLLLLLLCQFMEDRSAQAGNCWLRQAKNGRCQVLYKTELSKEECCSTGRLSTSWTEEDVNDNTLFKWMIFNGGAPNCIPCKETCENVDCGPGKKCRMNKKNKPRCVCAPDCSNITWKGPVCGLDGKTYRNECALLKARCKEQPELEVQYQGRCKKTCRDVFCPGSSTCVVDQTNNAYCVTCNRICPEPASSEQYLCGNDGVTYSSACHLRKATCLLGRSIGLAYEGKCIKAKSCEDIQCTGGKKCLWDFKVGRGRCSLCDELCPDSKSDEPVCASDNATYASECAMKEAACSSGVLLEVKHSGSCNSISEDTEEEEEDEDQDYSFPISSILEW

[14] = molecular target: Fibroblast growth factor 2 (Homo sapiens) (UniProt P09038); test: basic fibroblast growth factor binding to printed compounds – biochemical, small-molecule microarray, 635/667 nm fluorescence, primary screen (AID 1133); details: FGF2, fluorescence 635/667, higher = more signal
Fibroblast growth factor 2 (Homo sapiens), sequence (P09038 whole entry, looked up): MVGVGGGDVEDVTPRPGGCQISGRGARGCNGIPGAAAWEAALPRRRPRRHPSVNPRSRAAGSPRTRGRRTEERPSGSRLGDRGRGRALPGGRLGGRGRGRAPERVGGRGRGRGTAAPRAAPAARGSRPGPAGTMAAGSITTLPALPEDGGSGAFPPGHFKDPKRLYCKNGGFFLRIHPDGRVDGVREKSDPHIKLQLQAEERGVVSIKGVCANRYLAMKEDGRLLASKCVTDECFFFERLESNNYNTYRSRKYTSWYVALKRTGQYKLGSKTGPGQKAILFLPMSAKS

[15] = JC-1 mitochondrial potential readout, lung cancer cells – cell-based, A549, JC-1 fluorescence, basal, 24 h, 100 nL, profiling panel (AID 1138); details: higher = more signal;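 further: A549 lung adenocarcinoma cells under basal conditions with no added stimulus; test concentration not given here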
Lefty1 = Lefty1 protein binding to printed compounds – biochemical, small-molecule microarray, 635/667 nm fluorescence, primary screen (AID 1139); details: fluorescence 635/667, higher = more signal
[16] = test system: wheat germ agglutinin (Triticum aestivum), Alexa647-labelled; test: Alexa647-WGA lectin binding to printed small molecules – biochemical, small-molecule microarray, 635/667 nm fluorescence, artefact control for SMM control-protein annotation, profiling panel (AID 1140); details: WGA-A647 binding, 635 nm fluorescence, higher = more signal;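 further: score merges 667 nm feature emission with signal to noise over triplicate slides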
[17] = molecular target: Luciferin 4-monooxygenase (Photinus pyralis) (UniProt P08659); test: inhibition of purified Photinus pyralis luciferase – biochemical, luminescence, purified enzyme, 2006 set, primary screen (AID 1141); details: purified firefly luciferase, SteadyGlo luminescence, 30 min; higher = more signal, called active from +8 up or from −8 down;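 further: cell-free assay with purified firefly luciferase at 100 ng per well in PBS; test concentration not given here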
Luciferin 4-monooxygenase (Photinus pyralis), sequence (P08659 whole entry, looked up): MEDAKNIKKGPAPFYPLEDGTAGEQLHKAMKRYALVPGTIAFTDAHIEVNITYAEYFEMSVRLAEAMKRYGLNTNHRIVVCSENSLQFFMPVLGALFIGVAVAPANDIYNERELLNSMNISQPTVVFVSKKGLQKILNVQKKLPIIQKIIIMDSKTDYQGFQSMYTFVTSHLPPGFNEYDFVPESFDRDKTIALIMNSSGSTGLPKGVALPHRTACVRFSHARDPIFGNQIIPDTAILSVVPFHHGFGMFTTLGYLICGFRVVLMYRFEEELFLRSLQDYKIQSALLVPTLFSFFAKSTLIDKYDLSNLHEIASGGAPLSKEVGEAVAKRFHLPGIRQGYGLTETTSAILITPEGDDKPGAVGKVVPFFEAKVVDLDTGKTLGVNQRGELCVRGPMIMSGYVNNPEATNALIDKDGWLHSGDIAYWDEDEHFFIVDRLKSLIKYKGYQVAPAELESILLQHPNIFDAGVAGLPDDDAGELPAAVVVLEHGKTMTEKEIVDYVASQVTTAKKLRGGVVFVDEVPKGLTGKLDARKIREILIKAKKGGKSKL

SMILES | composite z-score (Albumin (Bos taurus)) | composite Z-score [1] | composite z-score [2] | composite z-score [3] | composite z-score [4] | composite z-score [5] | composite z-score [6] | composite z-score (Sam68 (KHDRBS1)) | composite z-score [7] | composite z-score [8] | composite z-score [9] | composite z-score [10] | composite z-score [11] | composite z-score [12] | composite z-score [13] | composite z-score [14] | z-score [15] | composite z-score (Lefty1) | composite z-score [16] | z-score [17]
C=CC[C@@]1(C(=O)NCC(O)CO)N=C(c2ccc(OCCCO)cc2)O[C@@H]1c1ccccc1CN=[N+]=[N-] (stereo not given in full) | 0.988 | 0.536 (inactive) | -0.105 | -0.0759 | 0.809 | 2.98 | 0.411 | 1.04 | -0.834 | -0.304 | 1.55 | 0.756 | 0.77 | 0.198 | 0.415 | -0.492 | 1.37 | -0.548 | 0.569 | -0.117 (inactive)
CCN1C(C)=C(C(=O)OC)[C@@H](c2ccccc2)N2C(=O)[C@@]3(C(=O)OC)O[C@@]12[C@@H]1C(=O)CCC[C@@H]13 | -0.439 | -0.166 (inactive) | -0.0345 | -0.195 | 0.558 | -0.503 | -0.227 | 0.475 | 1.46 | -0.92 | -0.116 | -0.356 | -0.315 | -1.47 | 1.29 | 1.01 | 0.862 | 1.48 | -1.05 | -2.3 (inactive)
